This is one part of the list. Unmarked numbers belong to inactive results. Calls of active or inactive are those of the source.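 Rule for the calls: active = cytotoxicity above 50% in each of four replicates; inactive = the rest.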

This assay in a line: AML12 hepatocyte cytotoxicity, confirmation, cytotoxicity control for hepatic lipid droplet formation project, cell-based, single concentration (AID 463219).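 Note: compound exposure lasted overnight at 37 °C before the ATP read; 0% = DMSO-treated cells and 100% = wells with no cells.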 Conditions: AML12 mouse hepatocyte viability, ATP luminescence; at 50 µM; stronger effect = higher value; cells loaded with 100 µM oleic acid.
Take `COc1ccc(Cl)cc1NC(=O)CN(C)C(=O)CCCc1c[nH]c2ccccc12`: the cytotoxicity was 22.5%.

`Cn1c(=O)[nH]c(=O)c2c1nc(N1CCN(C(c3ccccc3)c3ccccc3)CC1)n2CCO`: the cytotoxicity was 77.5% (active). Then `CCCN(CCC)c1ccc(C(O)c2nnc(-c3ccccc3)o2)cc1` (stereo not drawn), with 6.65%; and `CCOc1ccc(CCNC(=O)CCc2nnc3ccc(N4CCCC4)nn23)cc1OCC`, with 2.1%; and `COc1cccc(/C=C(/CC(=O)Nc2ccc(N3CCOCC3)cc2)c2nc3ccccc3s2)c1`, with 9.53%. Then `Cc1ccc(N2C(=O)C(NC(=O)c3c(F)cccc3F)(C(F)(F)F)C3=C2CC(C)(C)CC3=O)cc1` (stereo not drawn), with 13.2%; and `CCOc1ccc(CCNC(=O)Nc2ccccc2)cc1OCC`, with 12.3%; and `COc1ccc(C(C(=O)NC(C)(C)C)N(Cc2ccc(F)cc2)C(=O)CCC(=O)Nc2cc(C)on2)cc1` (stereo not drawn), with 10.5%. Then `Cc1cc(NC(=O)CSc2nc(C(C)C)nc3sc4c(c23)CCC(C)C4)no1` (stereo not drawn), with 10.1%.

Regarding `Cc1cc(C(=O)NC2CCCc3c2cnn3-c2cccc(C)c2C)c(C)o1` (stereo not drawn), the cytotoxicity was 14.5%.

With `CCCc1ccc(-c2csc(NC(=O)Cc3cccs3)n2)cc1`, the cytotoxicity is 14%. As to `COc1ccc(/C=C(\NC(=O)c2ccc(OCC(C)C)cc2)C(=O)OCc2ccco2)cc1`, the cytotoxicity was 7.73%. As for `O=C1Nc2ccc(Br)cc2/C1=N/N=C/C1=C(N2CCOCC2)C(=C\c2ccccc2)/CC1`, the cytotoxicity is -0.325%.
